Activity calls are given as the source filed them. How the source made its calls: active means hit-call score of the fitted dose curve at least 0.9, where 1 is the maximum; inactive means score below 0.9.
Columns and labels:
[1] = target: Transcription factor E2F1 (Homo sapiens) (UniProt Q01094); test: ATG_E2F_CIS: Attagene CIS-FACTORIAL HepG2 Assay for human E2F Transcription Factor 1 (AID 2282935); details: HepG2 Attagene cis-reporter, E2F reporter RNA transcripts; actives raise or lower the signal
Chain of Transcription factor E2F1 (Homo sapiens) (Q01094 whole entry, looked up): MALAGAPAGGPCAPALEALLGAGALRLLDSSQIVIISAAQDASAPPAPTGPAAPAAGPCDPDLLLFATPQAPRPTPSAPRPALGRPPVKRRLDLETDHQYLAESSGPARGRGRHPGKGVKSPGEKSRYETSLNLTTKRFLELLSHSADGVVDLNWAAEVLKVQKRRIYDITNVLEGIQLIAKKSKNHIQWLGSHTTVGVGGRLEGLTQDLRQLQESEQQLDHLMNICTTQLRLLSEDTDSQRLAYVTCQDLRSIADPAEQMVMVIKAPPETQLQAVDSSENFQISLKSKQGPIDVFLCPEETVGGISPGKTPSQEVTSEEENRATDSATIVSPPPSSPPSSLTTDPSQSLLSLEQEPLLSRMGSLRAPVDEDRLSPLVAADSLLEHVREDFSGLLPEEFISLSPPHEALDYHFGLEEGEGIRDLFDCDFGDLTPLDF
Outline: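 Measures reporter transcript levels via RT-PCR with capillary electrophoresis detection in HepG2 cells harboring cis-regulated reporter units; 24 h post-dose; bidirectional curve fitting with DMSO as baseline.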

[2] = ATG_E_Box_CIS: Attagene CIS-FACTORIAL HepG2 Assay for human Enhancer Box (E-box) (AID 2282936); details: HepG2 E-box cis-reporter transcription, actives raise or lower the signal
Outline: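 First, HepG2 cells receive multiple cis-regulated reporter constructs by transient transfection. Next, chemicals are applied for 24 h. Finally, reporter mRNA is quantified via RT-PCR and capillary electrophoresis, with DMSO as baseline.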

[3] = ATG_M_61_CIS: Attagene CIS-FACTORIAL HepG2 Assay for M61 Transcription Factor (Internal Marker) (AID 2282937); details: HepG2 Attagene CIS-FACTORIAL M61 internal marker reporter; actives raise or lower the signal
Outline: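 Multiplexed reporter mRNA assay, HepG2 human hepatoma cells, 24 h treatment. Signal: FAM-labelled, HpaI-digested RT-PCR fragments by CE. Fit: bidirectional, baseline DMSO.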

[4] = ATG_EGR_CIS: Attagene CIS-FACTORIAL HepG2 Assay for human Early Growth Response 1 (EGR1) (AID 2282938); details: HepG2 Attagene CIS-FACTORIAL EGR reporter mRNA; actives raise or lower the signal
Outline: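 Multiplexed cis-reporter system in human hepatoma HepG2 cells, transiently transfected. Cells are dosed for 24 h; reporter transcripts are amplified, fluorescently tagged and sized by capillary electrophoresis, with DMSO as negative control.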

[5] = ATG_M_19_CIS: Attagene CIS-FACTORIAL HepG2 Assay for M19 Transcription Factor (Internal Marker) (AID 2282939); details: HepG2 Attagene CIS-FACTORIAL M19 internal marker reporter; actives raise or lower the signal
Outline: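 Following a 24 h exposure, RNA from transfected HepG2 cells was reverse-transcribed, PCR-amplified with reporter-specific primers, end-labelled with 6-FAM and HpaI-digested before capillary separation. Values represent gain or loss versus DMSO.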

[6] = ATG_ERE_CIS: Attagene CIS-FACTORIAL HepG2 Assay for Estrogen Response Element (ERE) (AID 2282940); details: HepG2 ERE cis-reporter, Attagene RNA transcript; actives raise or lower the signal
Outline: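 HepG2, transient cis-reporter units, 24 h exposure. RNA isolated, oligo(dT) RT, reporter-specific PCR, FAM extension, HpaI cut, CE detection. Gain/loss-of-signal vs DMSO.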

[7] = ATG_Ets_CIS: Attagene CIS-FACTORIAL HepG2 Assay for human Erythroblast Transformation Specific (ETS) (AID 2282941); details: HepG2 ETS cis-reporter transcription, actives raise or lower the signal
Outline: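 Human HepG2 hepatoma cells were transiently transfected with promoter-driven reporter constructs and treated for 24 hours. Reporter transcripts were quantified by RT-PCR with fluorescent primer extension; bidirectional curve fitting used DMSO as reference.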

[8] = target: Hepatocyte nuclear factor 3-beta (Homo sapiens) (UniProt Q9Y261); test: ATG_FoxA2_CIS: Attagene CIS-FACTORIAL HepG2 Assay for human Forkhead box A2 (FOXA2) (AID 2282942); details: HepG2 cis-reporter transcription factor activity, 24 h; actives raise or lower the signal
Chain of Hepatocyte nuclear factor 3-beta (Homo sapiens) (Q9Y261 whole entry, looked up): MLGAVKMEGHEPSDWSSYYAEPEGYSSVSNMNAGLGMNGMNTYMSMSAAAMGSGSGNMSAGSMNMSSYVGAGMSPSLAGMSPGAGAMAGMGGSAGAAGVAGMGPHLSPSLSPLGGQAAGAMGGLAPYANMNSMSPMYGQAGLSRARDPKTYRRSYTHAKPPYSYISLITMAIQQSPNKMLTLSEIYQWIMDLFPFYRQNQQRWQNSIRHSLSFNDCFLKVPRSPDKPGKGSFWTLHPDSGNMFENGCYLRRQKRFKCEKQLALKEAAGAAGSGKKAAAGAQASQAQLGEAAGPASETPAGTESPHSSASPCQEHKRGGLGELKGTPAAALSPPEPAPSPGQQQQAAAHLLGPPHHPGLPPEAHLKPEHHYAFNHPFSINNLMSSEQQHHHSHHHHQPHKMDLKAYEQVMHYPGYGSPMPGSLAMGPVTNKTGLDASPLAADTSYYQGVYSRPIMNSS
Outline: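 Multiplexed cis-element reporter assay in transiently transfected HepG2. Twenty-four hours post-dosing, RNA was reverse-transcribed, amplified, FAM-labelled, HpaI-digested and separated by CE. Activity gain or loss relative to DMSO.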

[9] = ATG_FoxO_CIS: Attagene CIS-FACTORIAL HepG2 Assay for human Forkhead box O (FoxO) (AID 2282943); details: HepG2 Attagene cis-reporter, FoxO element, mRNA; actives raise or lower the signal
Outline: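 Transfected HepG2 reporter cells exposed to test chemical for 24 h; reporter RNA measured by reverse transcription, PCR and fluorescent capillary electrophoresis; curves fitted for increases and decreases against DMSO.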

[10] = ATG_GATA_CIS: Attagene CIS-FACTORIAL HepG2 Assay for human GATA Binding Protein (AID 2282944); details: HepG2 GATA cis-element reporter, Attagene multiplex mRNA; actives raise or lower the signal
Outline: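 DMSO serves as negative control and baseline for bidirectional fitting of reporter mRNA changes. HepG2 cells bearing transiently transfected cis-promoter reporters were exposed 24 h; transcripts detected via RT-PCR and capillary electrophoresis.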

Measured: AC50

O=C1CCCCCCCCCCCN1
inactive: all assays above

NNS(=O)(=O)c1ccc(Oc2ccc(S(=O)(=O)NN)cc2)cc1
inactive: all assays above

CCCCCC[C@@H](O)C/C=C\CCCCCCCC(=O)OCC(O)CO (stereo not given in full)
active: [1] 133 µM | [4] 151 µM | [7] 178 µM | [9] 178 µM | [10] 128 µM
inactive: [2] | [3] | [5] | [6] | [8]

CC(C)(c1ccccc1)c1ccc(Nc2ccc(C(C)(C)c3ccccc3)cc2)cc1
inactive: all assays above

CCC(C)c1ccccc1 (stereo not given)
inactive: all assays above

CC(C)c1ccc2ncccc2c1
inactive: all assays above

CCCCCCCCCC[N+](C)(CCCCCCCCCC)CCC[Si](OC)(OC)OC
active: [2] 17.8 µM | [4] 7.33 µM | [5] 17.8 µM | [8] 17.7 µM | [10] 14.1 µM
inactive: all other assays above

CCCC/C=C/C=C\C=O
active: [4] 100 µM
inactive: all other assays above

C=CCCCCCCCCC=O
active: [6] 88.7 µM
inactive: all other assays above

CC(C=O)c1ccccc1 (stereo not given)
inactive: all assays above

O=C1CCCCC1C1CCCCC1 (stereo not given)
inactive: all assays above

CC1CC(=O)CC(C)(C)C1 (stereo not given)
inactive: all assays above

Cc1ccc(S(=O)(=O)N=C=O)cc1
inactive: all assays above

COCC(=O)O
inactive: all assays above

CC(=O)OC/C=C(/C)CCC=C(C)C
inactive: all assays above

O=C(O)C(F)(F)C(F)(F)C(F)(F)C(F)(F)C(=O)O
inactive: all assays above

CC1(C)C(=O)N(CO)C(=O)N1CO
inactive: all assays above

Nc1nc(N)nc(-c2ccccc2)n1
inactive: all assays above

CCCCCCCO
active: [6] 30 µM
inactive: all other assays above

CC(C)[N+](C)(CCOC(=O)C1c2ccccc2Oc2ccccc21)C(C)C
inactive: all assays above

CCOC(=O)c1ccccc1C
inactive: all assays above

O=S(=O)(O)c1ccc(N=Nc2c(O)ccc3ccccc23)cc1
active: [6] 33.5 µM | [8] 7.83 µM
inactive: all other assays above

C=CC(C)(CCC=C(C)C)OC(=O)C=Cc1ccccc1 (stereo not given)
active: [6] 17.7 µM
inactive: all other assays above

CCOC(=O)C1=NOC(c2ccccc2)(c2ccccc2)C1
inactive: all assays above

CC(C)CCCCCOC(=O)CS
inactive: all assays above

CCOC(=O)c1ccc(C)cc1
inactive: all assays above
